# Test results published in the supplement of paper PMC6555819.
# Experiments:
# Assay in all cases: PBM binding z-score (relative to random genomic background probes); higher = stronger binding; sequences stand for … in GC…GCGATTGACAGCGTAGAATGAAGG
# [1] = system: FXR:RXRa (NR concentration 270 nM, RXRa partner concentration 90 nM)
# In short: (§1)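 Ligand-free nuclear receptor dimers were applied to custom Agilent 4×180K protein-binding microarrays whose double-stranded probes carried direct-repeat seeds, single-nucleotide variants, half-site ablations and random human genomic background sequences in 34-nt variable regions. Incubation lasted 1 h. Binding z-scores were computed against the random background probes from regression-normalized fluorescence.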
# [2] = system: LXRa:RXRa (NR concentration 270 nM, RXRa partner concentration 90 nM)
# In short: as §1
# [3] = system: LXRa homodimer (NR concentration 270 nM)
# In short: as §1
# [4] = system: LXRb:RXRa (NR concentration 270 nM, RXRa partner concentration 90 nM)
# In short: as §1
# [5] = system: LXRb homodimer (NR concentration 270 nM)
# In short: as §1
# [6] = system: PPARa:RXRa (NR concentration 270 nM, RXRa partner concentration 90 nM)
# In short: as §1
# [7] = system: PPARg:RXRa (NR concentration 180 nM, RXRa partner concentration 90 nM)
# In short: as §1
# [8] = system: PPARg:RXRa 270nM:90nM, anti-RXR (NR concentration 270 nM, RXRa partner concentration 90 nM)
# In short: as §1
# [9] = system: PPARg:RXRa 30nM:10nM, anti-RXR (NR concentration 30 nM, RXRa partner concentration 10 nM)
# In short: as §1
# [10] = system: PPARg:RXRa 90nM:30nM, anti-RXR (NR concentration 90 nM, RXRa partner concentration 30 nM)
# In short: as §1
# [11] = system: PPARg:RXRa DBDmut IVT, anti-RXR (DBD mutation: RXRa K156A/R161A, NR concentration 270 nM, RXRa partner concentration 90 nM)
# In short: as §1
# [12] = system: PPARg:RXRa IVT, anti-PPARg (NR concentration 270 nM, RXRa partner concentration 90 nM)
# In short: as §1
# [13] = system: PPARg DBDmut:RXRa IVT, anti-PPARg (DBD mutation: PPARg1 K132A/R137A, NR concentration 270 nM, RXRa partner concentration 90 nM)
# In short: as §1
# [14] = system: PPARg DBDmut IVT, anti-PPARg (DBD mutation: PPARg1 K132A/R137A, NR concentration 270 nM)
# In short: as §1
# [15] = system: PPARg homodimer (NR concentration 180 nM)
# In short: as §1
# [16] = system: PXR:RXRa (NR concentration 270 nM, RXRa partner concentration 90 nM)
# In short: as §1
# [17] = system: PXR homodimer (NR concentration 270 nM)
# In short: as §1
# [18] = system: RARa:RXR (NR concentration 270 nM, RXRa partner concentration 90 nM)
# In short: as §1
# [19] = system: RARa homodimer (NR concentration 270 nM)
# In short: as §1
# [20] = system: RARb:RXRa (NR concentration 270 nM, RXRa partner concentration 90 nM)
# In short: as §1
Sequence,PBM binding z-score [1],PBM binding z-score [2],PBM binding z-score [3],PBM binding z-score [4],PBM binding z-score [5],PBM binding z-score [6],PBM binding z-score [7],PBM binding z-score [8],PBM binding z-score [9],PBM binding z-score [10],PBM binding z-score [11],PBM binding z-score [12],PBM binding z-score [13],PBM binding z-score [14],PBM binding z-score [15],PBM binding z-score [16],PBM binding z-score [17],PBM binding z-score [18],PBM binding z-score [19],PBM binding z-score [20]
TCTAGTTGGTCAAAAGTCACACACTCGAAATGCG,1.12,1.12,0.475,1.12,0.73,3.03,5.72,6.29,6.15,7.23,2.33,2.69,0.872,1.33,2,1.02,0.426,1.64,1.24,1.35
CGTCCAAGGTCAAGGACAGTGAAAGAGACTCGAA,6.84,4.98,0.198,3.81,0.401,5.57,5.12,5.16,1.84,3.73,3.23,3.38,1.03,-0.206,2.55,3.63,0.575,4.25,1.12,5.22
TCGTGTAGATCAGCAGGTTAAGAAAGCTGGCCAA,-0.188,0.0517,-0.312,0.0213,-0.844,0.437,-0.564,0.79,1.98,1.42,1.06,-0.357,-0.818,-0.881,0.306,-0.0142,-0.356,0.167,-0.19,-0.0644
ATACCAAGGTGAGCGTGAGGTCGTTGATACTAAC,1.64,1.3,0.0516,1.31,-0.401,2.05,1.03,0.903,0.0304,0.391,1.54,2.2,0.262,-0.46,0.827,3.26,0.571,2.34,0.154,1.97
ATCGAAAGGTCGAAGTTGAGTATACCCACCCGAA,4.36,3.82,0.667,3.19,1.03,4.79,3.29,3.96,1.49,3.12,0.0828,1.59,1.1,1,1.31,3.05,0.0112,3.76,0.0634,3.84
TCTGCTAGGTCAGTTGGTCAGTTAACGAGCTGCC,0.865,0.257,-0.414,0.323,0.405,1.37,0.334,1.33,0.985,1.08,2.93,2.98,1.52,0.61,0.428,-0.000879,-0.602,0.398,-1.15,3.3
TGAATGAGGTTATGAGATCAGGGAACGTTGCAAA,1.67,1.4,-0.558,0.95,-0.381,3.11,1.64,1.96,0.899,1.31,1.33,2.1,0.285,-0.0697,0.328,0.684,0.16,1.57,-0.0238,1.39
TCTAGTTGATCACGGAGGTCACACACGACGGGTA,2.88,3.08,1.8,3.27,0.399,3.76,2.09,3.19,3.41,2.99,1.39,2.26,0.727,1.1,2.02,4.29,1.44,4.94,0.922,3.24
TCGAGTAGGTTAGGGGCATTCAAAATGGCGTCGA,0.3,0.524,-0.23,1.22,-0.0733,1.38,1,1.98,1.27,1.69,2.11,1.45,-0.544,-0.184,0.857,0.792,0.65,0.797,0.0472,1.24
AGAATGAGGTTATTAAGATCAGGGTATTGCGGTC,1.3,1.29,0.345,1.09,0.122,2.46,1.41,1.62,0.322,0.93,3.41,2.66,0.601,0.558,1.18,1.21,1.07,1.28,0.859,1.32
CAAATTAGGTCAAGGTCAAAGTCGGTTTGTGCCA,6.89,5.96,4.73,4.86,2.29,6.17,9.22,8.16,6.73,8.31,8.62,8.52,4.74,1.94,5.8,5.5,3.06,5.77,4.26,5.2
TGAATGAGGTTATAAGATAAGGGAACGTTGCAAA,1.34,1.2,-0.153,0.988,0.119,2.45,1.43,1.62,0.912,1.51,0.589,1.42,1.45,0.957,0.436,0.669,0.0149,1.32,-0.0101,1.04
CGTCCAAGGTCAAAGGTCAGAGAAGAGATGACGG,8.35,7.24,3.55,6.68,1.89,7.26,10.7,9.26,8.39,9.75,4.12,6.13,1.12,0.47,3.77,7.04,1.67,8.89,1.92,5.97
TCTTGTAGATCAATAGAGGTTGAGAAAGTGCGCT,0.33,0.354,-0.0207,0.212,-0.126,0.471,-0.324,1.44,2.63,1.98,1.55,0.494,0.467,0.307,-0.399,1.01,-0.0662,0.48,-0.121,-0.0211
